# Source: PubChem BioAssay AID651812 (National Center for Advancing Translational Sciences (NCATS), 2012)
# The whole screen tested about 2,100 compounds, of which about 650 (31%) were called active. Another 16% or so got no clear call; they are omitted. Calls come from the whole dose curve; as a rule, active = well fitted inhibition curve with a large enough effect; inconclusive = small, poorly fitted or top-dose-only effect; inactive = flat fitted curve, though single readings scatter. Some of the results follow. Where a call stands in place of a potency, no number is given.
# Experiment: qHTS for inhibitors of Vif-A3G interactions: Cherry picks; note: nearly all actives have a fitted effect of over 80% in size
# Settings: HeLa A3G-eYFP + Vif (tagged APOBEC3G with the HIV-1 protein that degrades it), 24 h; Potency: eYFP fluorescence increase; series mostly up to 36.9 µM
# Procedure, shortened: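 HeLa cells stably expressing A3G-eYFP and Vif, cultured overnight then exposed to compounds at several concentrations for 24 hours at 37 C, 5% CO2; cellular yellow fluorescence (488 nm ex, 500-530 nm em) imaged on Acumen, MG132 positive control.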
# Potency is the fitted concentration of half-maximal effect.
row,SMILES,Potency
1,COc1ccc2nc(NC(=S)NC(=O)c3ccco3)sc2c1,inactive
2,COc1cc(C(=O)NCC(=O)N2CCN(S(=O)(=O)c3cc(C)ccc3C)CC2)cc(OC)c1OC,inactive
3,COc1cc(-c2cc(NC=O)c3ncc(-c4ccc(C(C)=O)cc4)n3c2)cc(OC)c1OC,inactive
4,COc1cc(Cl)c(C)cc1NC(=O)CN1CCN(C(=O)C2CC2)CC1,inactive
5,O=[N+]([O-])c1ccc(N/N=C\c2cccn2-c2ccccc2)nc1,inactive
6,CC1(C)CC(=O)C(C=Nc2cc(C(=O)c3ccccc3)ccc2N)=C(O)C1,20.6 µM (active)
7,CCOC(=O)C(=Cc1ccc(-n2ccnc2)cc1)C(=O)OCC,inactive
8,COC(=O)c1sccc1NC(=S)Nc1cc(C)cc(C)c1,inactive
9,CCN(CC)c1ccc(/C=C/C2=C3C=CC=CC3NC=C2)cc1 (centres undefined),18.4 µM (active)
10,CN1CCc2c(sc(NC(=O)CSc3ccc(F)cc3)c2-c2nc3ccccc3s2)C1,1.64 µM (active)
11,COc1ccc(NC(=O)c2ccc3c(c2)c(C)c(C)n3Cc2ccc(F)cc2)cc1,inactive
12,O=C(NC(=S)N1CCc2ccccc21)c1ccco1,inactive
13,COc1ccc(C(=O)/C=C2/c3ccccc3CC(C)(C)N2C)cc1,inactive
14,Cc1ccccc1NC(=O)CSC1=C(C#N)C(c2ccsc2)CC(=O)N1 (centres undefined),inactive
15,N=C1S/C(=C\c2ccc(-c3cccc(Cl)c3)o2)C(=O)N1c1nccs1,20.6 µM (active)
16,COc1ccc2cc(-c3nc(Cl)c4c5c(sc4n3)CC(C)CC5)c(=O)oc2c1 (centres undefined),4.11 µM (active)
17,C[n+]1cc(C(=O)N2CCCCC2)ccc1/C=C/c1c[nH]c2ccccc12,14 µM (active)
18,C=C(C)CNC(=S)NNC(=O)c1ccco1,inactive
19,COc1cc2c(cc1OC)CN(C(=O)/C=C/c1cccs1)CC2,inactive
20,CN(/N=C/c1ccc(-c2ccc([N+](=O)[O-])cc2)o1)c1ccccc1,1.64 µM (active)
21,Nc1c(C(=O)Nc2ccc(S(=O)(=O)N3CCCC3)cc2)sc2nc3cc4c(cc3cc12)CCC4,8.2 µM (active)
22,O=C(NC(=S)Nc1c(Cl)cc(Cl)cc1Cl)c1ccccc1,inactive
23,O=C(/C(=C/c1ccc(Cl)cc1)c1nc2ccccc2[nH]1)c1cccs1,inactive
24,N#C/C(=C/c1ccc(N2CCOCC2)o1)C(=O)NC1CCCCC1,18.4 µM (active)
25,O=Nc1ccc(O)c2ncccc12,inactive
26,COc1ccc(C(=O)c2sc3nc(-c4ccc(C)cc4)cc(C(F)(F)F)c3c2N)cc1,2.06 µM (active)

row,SMILES,Potency
1,COc1ccc(N=Cc2oc3ccc4ccccc4c3c2O)cc1,7.31 µM (active)
2,COC(=O)c1sc(-c2cccs2)cc1NC(=O)/C=C/C(=O)O,inactive
3,COc1cccc(-c2ccc3c(N)c(C(=O)c4ccc(Br)cc4)sc3n2)c1,16.4 µM (active)
4,N#C/C(=C/c1ccc(N2CCCCCC2)o1)c1cccc(F)c1,3.66 µM (active)
5,O=C(NC(=S)Nc1ccc(N2CCCCC2)c(Cl)c1)c1ccc2c(c1)OCCO2,inactive
6,Cc1c(/C=N\NC(=O)c2cc3ccccc3o2)c2ccccc2n1C,inactive
7,COc1cc(/C=C(/C(=O)c2cccs2)c2nc3ccccc3[nH]2)ccc1O,inactive
8,COc1cc(OC)cc(C(=O)Nc2ccccc2C(=O)NC2CC2)c1,inactive
9,COc1ccc(CCNC(=O)CC2(CC3=NS(=O)(=O)c4ccccc4N3)CCCC2)cc1OC,inactive
10,COc1ccccc1N1CCN(C(=O)c2cc(=O)c3cc(C)ccc3o2)CC1,inactive
11,N#C/C(=C/c1ccc(N2CCCCC2)o1)c1cccc(F)c1,8.2 µM (active)
12,CCN1CCN(c2c(/C=C3\SC(=S)N(Cc4ccco4)C3=O)c(C)c(C#N)c(=O)n2C)CC1,18.4 µM (active)
13,COc1ccc(-c2nnc(NC(=O)c3ccc([N+](=O)[O-])o3)o2)c(OC)c1,inactive
14,Cc1sc2ncnc(N=Nc3c(O)[nH]c4ccccc34)c2c1C,16.4 µM (active)
15,CSc1ccc(C2NC(=O)c3ccccc3N2)cc1 (centres undefined),inactive
16,Cc1ccc2[nH]c(C(=O)NN=C3CCCCC3)c(-c3ccccc3)c2c1,inactive
17,COc1ccc(C(=O)c2sc3nc(C)cc(-c4cccs4)c3c2N)cc1,18.4 µM (active)
18,CCOc1cccc(-n2nnnc2-c2ccc(OC)cc2)c1,inactive
19,Oc1sc(C=Nc2ccccc2)c2ccccc12,16.4 µM (active)
20,COc1ccc(C(C)(O)c2nc(-c3ccccc3OC)cs2)cc1 (centres undefined),inactive
21,COc1cc(/C=C(/C#N)c2nc3ccccc3[nH]2)ccc1OC(=O)c1ccco1,3.53 µM (active)
22,Cc1cc(-c2nc(C)c(C(=O)NN)s2)no1,inactive
23,COc1cc2c(cc1OC)CN(C(=O)c1cc(=O)c3ccccc3o1)CC2,inactive
24,O=C(CN1c2ccccc2Sc2ccccc21)NNC(=O)Nc1cccc(Cl)c1,inactive
25,COc1ccc(-c2cc(-c3nnc(COC(=O)c4ccncc4)o3)c3ccccc3n2)cc1OC,inactive
26,CN1C/C(=C\c2ccc(N3CCOCC3)cc2)C(=O)/C(=C/c2ccc(N3CCOCC3)cc2)C1,18.4 µM (active)

row,SMILES,Potency
1,CC(C)n1cc(/C=C2\NC(=O)N(c3cccc(Cl)c3)C2=O)c2ccccc21,inactive
2,Cc1ccc(/C=N/NC(=O)C2COc3ccccc3O2)s1 (centres undefined),inactive
3,COc1ccccc1-c1cc(NC=O)c2ncc(-c3ccc(S(C)(=O)=O)cc3)n2c1,inactive
4,O=C1c2cccc3c(N4CCCCC4)ccc(c23)C(=O)N1CCO,17.7 µM (active)
5,COC(=O)c1sccc1S(=O)(=O)N(CC(=O)Nc1cc(F)ccc1F)c1ccc(C)c(C)c1,inactive
6,Cc1ccc(NC(=O)c2c(C)nc3sc(C(=O)NC4CCCC4)c(N)c3c2-c2ccco2)c(C)c1,20.6 µM (active)
7,COc1cccc(C(=O)Nc2sc3c(c2C#N)CCN(C(C)=O)C3)c1,inactive
8,COc1cc(C(=O)OCC(=O)Nc2ccc(N3CCOCC3)cc2)ccc1OCC(C)C,inactive
9,CCCOc1ccccc1C1CC(=O)NC2=C1C(=O)CCC2 (centres undefined),inactive
10,O=[N+]([O-])c1ccc(C2=Nc3cc(Cl)ccc3OC2)cc1,29.1 µM (active)
11,C=CCN1C(=O)c2cccc3c(N4CCCCC4)ccc(c23)C1=O,20.6 µM (active)
12,CCOc1cc(-c2nnc(SCC(=O)NCc3ccccc3)nc2-c2ccc(OC)c(OCC)c2)ccc1OC,inactive
13,O=C(c1ccccc1)C(CN1CCCCC1)c1ccccc1 (centres undefined),inactive
14,COc1ccc(/C=C/c2ccnc3ccccc23)c(OC)c1,inactive
15,CCOC(=O)C(C(=O)OCC)C(Nc1cccc(Br)c1)c1ccccc1 (centres undefined),inactive
16,CCOC(=O)CN1C(=O)S/C(=C/c2ccc(N3CCCCC3)o2)C1=O,5.8 µM (active)
17,COc1cccc(/C=N/n2c(C3CCCCC3)n[nH]c2=S)c1O,inactive
18,Cc1cc(N2CCN(c3ccc([N+](=O)[O-])c4cccnc34)CC2)c2ccccc2n1,20.6 µM (active)
19,Cc1ccc(NC(=O)Cn2ncc(Cl)c(Cl)c2=O)cc1S(=O)(=O)N1CCCCC1,inactive
20,Nc1c(C(=O)N/N=C/c2ccccc2Cl)oc2nc(-c3ccccc3)cc(-c3ccco3)c12,5.8 µM (active)
21,C/C(CCC(C)C)=N\NC(=S)NCc1ccccc1,inactive
22,CCN(CC)c1ccc(NC(=O)c2ccc(=O)[nH]c2)cc1S(=O)(=O)Nc1ccc(OC)cc1,inactive
23,CCCn1nc(C(=O)N2CC(=O)Nc3ccccc32)c2ccccc2c1=O,inactive
24,Cc1ccc2nc(/C(C#N)=C/c3ccc(-c4ccc(C(=O)OC(C)C)cc4)o3)[nH]c2c1,6.51 µM (active)
25,Cc1cc(C)c2nccc(/C=C/c3ccc(N(C)C)cc3)c2c1,16.4 µM (active)
26,O=C(Nc1ccc(Cl)cn1)c1cccc(S(=O)(=O)N2CCCCCC2)c1,inactive

row,SMILES,Potency
1,Cc1nnc(NC(=O)c2sc3nc(-c4cccs4)cc(C(F)(F)F)c3c2N)s1,9.2 µM (active)
2,CN(C)c1ccc(/C=C/c2cc[n+](C)cc2)cc1,15.8 µM (active)
3,Cc1ccc2nc3sc(C(=O)N4CCCc5ccccc54)c(N)c3cc2c1,14 µM (active)
4,N#C/C(=C\c1ccc(C(=O)O)cc1)c1nc2sc3c(c2c(=O)[nH]1)CCCC3,inactive
5,O=C1/C(=C\c2ccc(O)cc2)SC(=S)N1Cc1ccccc1,inactive
6,O=C1c2cccc3c(N4CCCCC4)ccc(c23)C(=O)N1c1cccc(O)c1,inactive
7,O=C1S/C(=C/c2ccc(N3CCOCC3)o2)C(=O)N1Cc1ccc(F)cc1,2.8 µM (active)
8,COC(=O)c1cccc(NS(=O)(=O)c2ccc(OC)cc2)c1C,inactive
9,CC1(C(=O)NCc2cccs2)Cc2c(-c3ccc(C(N)=O)cc3)ccnc2O1 (centres undefined),inactive
10,O=C(COc1ccc(C(=O)c2ccccc2)cc1)NCc1ccc(F)cc1,inactive
11,CC1(C(=O)NCc2ccco2)Cc2c(-c3cccc(C(N)=O)c3)ccnc2O1 (centres undefined),inactive
12,Oc1ccc(C=NNC(=S)Nc2ccc(F)cc2)c(O)c1,inactive
13,CCN(CC)c1ccc(/C=C2\C(=N)N3N=C(CC(=O)N4CCOCC4)SC3=NC2=O)cc1,0.177 µM (active)
14,O=c1c(O)c(-c2cccs2)oc2ccccc12,2.59 µM (active)
15,CN(C)c1ccc(/C=C(\C#N)C(=O)Nc2nc3c(s2)CCN(Cc2ccccc2)C3)cc1,1.12 µM (active)
16,CCN(CC(=O)NCc1ccc(F)cc1)C(=O)/C=C/c1ccc(OC)c(S(=O)(=O)NC(C)C)c1,inactive
17,COc1cc(C=C2C(=O)c3ccccc3C2=O)cc(OC)c1OC,inactive
18,COc1cc(/C=C/C(=O)c2ccc([N+](=O)[O-])o2)ccc1O,inactive
19,O=C(NCC1CCCO1)c1nn2c(C(F)(F)F)cc(-c3cc(Br)cs3)nc2c1Br (centres undefined),13 µM (active)
20,O=[N+]([O-])c1ccccc1S(=O)(=O)Nc1ccc(-c2ccc(N3CCOCC3)nn2)cc1,23.1 µM (active)
21,Nc1nc(-c2cc(O)ccc2[N+](=O)[O-])cc(-c2ccccc2)c1[N+](=O)[O-],15.8 µM (active)
22,O=c1[nH]c2cc(Br)cnc2nc1/C=C(\O)c1ccc(F)cc1,13 µM (active)
23,CCOC(=O)c1ccc(NC(=S)Nc2cccc(C)n2)cc1,inactive
24,COc1ccc(OC)c(S(=O)(=O)N/N=C\c2cn(CC(N)=O)c3ccccc23)c1,inactive
25,CCN(CC)c1ccc(/C=C/c2cccc[n+]2C)c(OC)c1,17.7 µM (active)
26,OCC[n+]1ccc(/C=C/c2c[nH]c3ccccc23)cc1,10.3 µM (active)
